Measured values taken from PubChem BioAssay AID1159580 (chemical genetic matrix, 2015).
Screen size: about 5,500 compounds; about 2,000 (36%) were called active. Inconclusive results (about 18%) are left out. No stated cut-off is given here; in the data, active means normalized growth mostly below about 0.91 (no sharp cut-off); inconclusive means no clear call, values can overlap the other calls; inactive means mostly above about 0.92. The list shows a part of the results.

Assay: chemical genetic growth profiling, strain panel (AID 1159580);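 further: tested at 20 µM; growth read once vehicle control cultures reached saturation at 30 °C; 1 = growth at the plate median or of vehicle wells; lower values mean less growth of the strain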
Conditions: S. cerevisiae deletion strains, growth OD
[1] = locus YMR263W, strain SAP30, hits give low values
[2] = locus YMR307W, strain GAS1, hits give low values

Measured: normalized growth

CC(=O)OC1CC2C(C)(C)CCCC2(C)C2CCC3(C)C(c4ccoc4)OC(=O)C4OC43C12C (configuration not stated)
inactive: locus YAL013W, strain DEP1, hits give low values 0.993 | locus YBR021W, strain FUR4, hits give low values 0.981 | locus YBR229C, strain ROT2, hits give low values 0.995 | locus YCL029C, strain bik1, hits give low values 1.02 | locus YDL035C, strain GPR1, hits give low values 0.975 | locus YDL074C, strain BRE1, hits give low values 0.988 | locus YDL101C, strain DUN1, hits give low values 1.02 | locus YDL134C, strain PPH21, hits give low values 0.987 | locus YDL185W, strain tfp1, hits give low values 1.03 | locus YDL192W, strain arf1, hits give low values 1.01 | locus YDR101C, strain arx1, hits give low values 1.02 | locus YDR150W, strain NUM1, hits give low values 1 | locus YDR162C, strain NBP2, hits give low values 0.979 | locus YDR318W, strain mcm21, hits give low values 1.01 | locus YDR388W, hits give low values 1.01 | locus YDR502C, strain sam2, hits give low values 0.999 | locus YEL061C, strain CIN8, hits give low values 1 | locus YER110C, hits give low values 1.02 | locus YER155C, strain BEM2, hits give low values 1 | locus YER167W, strain BCK2, hits give low values 1 | locus YGL078C, strain dbp3, hits give low values 1.01 | locus YGL086W, strain mad1, hits give low values 1 | locus YGL248W, strain PDE1, hits give low values 1 | locus YGR135W, strain pre9, hits give low values 1 | locus YGR252W, strain gcn5, hits give low values 0.914 | locus YHR030C, strain SLT2, hits give low values 1.01 | locus YHR079C, strain IRE1 (second series), hits give low values 1.01 | locus YHR094C, strain hxt1, hits give low values 1.01 | locus YHR129C, strain ARP1, hits give low values 1 | locus YHR200W, strain rpn10, hits give low values 1 | locus YIL066C, strain RNR3, hits give low values 1 | locus YIL073C, strain SPO22, hits give low values 1.02 | locus YIL125W, strain kgd1, hits give low values 1.01 | locus YIR030C, strain dcg1, hits give low values 1.01 | locus YJL095W, strain BCK1, hits give low values 0.991 | locus YJL134W, strain LCB3, hits give low values 1.01 | locus YJL168C, strain set2, hits give low values 1.01 | locus YJL187C, strain SWE1 (second series), hits give low values 0.999 | locus YJR043C, strain POL32, hits give low values 0.978 | locus YJR075W, strain HOC1, hits give low values 0.995 | locus YKL009W, strain mrt4, hits give low values 1 | locus YKL068W, hits give low values 1.01 | locus YKL085W, strain MDH1 (second series), hits give low values 1 | locus YKL085W, strain MDH1, hits give low values 1 | locus YKL190W, strain CNB1, hits give low values 1 | locus YKR001C, strain vps1, hits give low values 0.993 | locus YLR039C, strain RIC1, hits give low values 1.01 | locus YLR058C, strain SHM2, hits give low values 1.01 | locus YLR102C, strain apc9, hits give low values 1.01 | locus YLR262C, strain YPT6, hits give low values 1.03 | locus YLR268W, strain sec22, hits give low values 1.01 | locus YLR330W, strain CHS5, hits give low values 1.01 | locus YLR342W, strain FKS1 (second series), hits give low values 0.954 | locus YLR371W, strain rom2, hits give low values 1.02 | locus YLR418C, strain cdc73, hits give low values 1.01 | locus YML016C, strain PPZ1, hits give low values 1.01 | locus YML032C, strain rad52, hits give low values 1.01 | locus YML124C, strain tub3, hits give low values 1.02 | locus YMR078C, strain ctf18, hits give low values 1.02 | locus YMR223W, strain ubp8, hits give low values 1 | [1] 1.01 | [2] 0.854 | locus YNL067W, strain RPL9B, hits give low values 1.02 | locus YNL153C, strain GIM3, hits give low values 1 | locus YNL233W, strain BNI4, hits give low values 0.99 | locus YNL250W, strain rad50, hits give low values 1.01 | locus YNL271C, strain bni1, hits give low values 0.998 | locus YNL298W, strain CLA4, hits give low values 1.01 | locus YNL307C, strain MCK1, hits give low values 1.01 | locus YNR052C, strain pop2, hits give low values 1.01 | locus YOL012C, strain htz1 0.802 | locus YOL147C, strain pex11, hits give low values 1.01 | locus YOR061W, strain CKA2, hits give low values 1.01 | locus YOR069W, strain VPS5, hits give low values 1.01 | locus YOR136W, strain idh2, hits give low values 1.01 | locus YOR144C, strain elg1, hits give low values 1.01 | locus YOR184W, strain ser1, hits give low values 1.01 | locus YOR316C, strain cot1, hits give low values 1.01 | locus YPR119W, strain clb2, hits give low values 1.01 | locus YPR141C, strain kar3, hits give low values 1.02 | locus YPR163C, strain tif3, hits give low values 1.02 | locus YPR167C, strain met16, hits give low values 1.01 | strain wtn01, hits give low values 1

CCN1CCC[C@H]1CNC(=O)c1c(O)c(Cl)cc(Cl)c1OC
inactive: locus YAL040C, strain CLN3, hits give low values 1.01 | locus YCL061C, strain MRC1 (second series), hits give low values 1 | locus YDR363W, strain ESC2, hits give low values 1.03 | locus YER002W, strain NOP16, hits give low values 0.998 | locus YGR229C, strain SMI1, hits give low values 1.02 | [1] 1.01 | [2] 1 | locus YNL128W, strain TEP1, hits give low values 1.03 | locus YNL175C, strain NOP13, hits give low values 1.01 | locus YNL197C, strain WHI3, hits give low values 1.01 | locus YNL224C, strain SQS1, hits give low values 1.03 | locus YNL322C, strain KRE1, hits give low values 1.02 | locus YOR083W, strain WHI5 (second series), hits give low values 1.02 | locus YPL241C, strain CIN2, hits give low values 0.996
